SMILES strings stand for the structures. In all, about 220,000 compounds went through this assay and about 2,000 (0.91%) were called active. About 2% were inconclusive and are not listed. The list is a sample of the results. Potency and affinity values are given separately. Unmarked numbers belong to inactive results. Cut-off read from the data, not from the text of the source: inconclusive = inhibition above about 80% without an active follow-up result; inactive = below that; test concentration not stated here.

In PubChem BioAssay AID1626 (SRMLSC, 2009) one finds inhibition data, which are given here for 95 molecules.

A short description of the assay: M. tuberculosis H37Rv growth inhibitors, H37Rv strain (AID 1626).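 Note: bacteria incubated seven days before Alamar blue readout; 0% = bacteria only wells and 100% = bacteria with antibiotic wells.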 As to conditions: stronger effect = higher value, concentration not given here.
As usually defined, the inhibition is the drop in the measured response relative to a control, in per cent. On to `Cc1cccc(C(=O)N2CCC(=O)N(C(COCc3cccc(Cl)c3)Cc3ccccc3)CC2)c1` (stereo not given), for which the inhibition is -0.5%.
With `O=C(CCN1C(=O)C2CCCCC2C1=O)Nc1ccc(F)c(F)c1F` (stereo not given), the inhibition is -4.84%.
As for `O=C(CCN1C(=O)C2CCCCC2C1=O)Nc1nc(-c2ccccc2)cs1` (stereo not given), the inhibition was 6.05%.
The figure for `CCOC(=O)C1(CC2CCCCO2)CCN(C(=O)NCc2ccccc2)CC1` (stereo not given) is 4.64%; for `COc1ccc(-c2cc(C(F)(F)F)nc(N3CCOCC3)n2)cc1` it is -0.92%.
Under `c1ccc(-c2cnc(-c3ccccc3)nc2)cc1` stands -5.94%; under `Nc1c(Cl)nc(-c2ccccc2)nc1Cl`, 0.39%.
Take `O=C(CCN1C(=O)C2C3C=CC(C3)C2C1=O)Nc1nccs1` (stereo not given): the inhibition was -5.43%.
The figure for `O=C1CNC(=S)N1CCc1ccc(Cl)cc1` is -6.23%.
With `CCc1ccccc1NC(=O)CN(C)C(=O)CSc1nn(-c2ccc(F)cc2)c(=S)s1`, the inhibition is -11.2%.
Under `COc1ccc(-c2nc(C(F)(F)F)c(OC)o2)cc1OC` stands -0.95%; under `O=C(C1CCN(Cc2ccc(F)cc2)CC1)N1CCN(C/C=C/c2ccccc2)CC1`, 5.92%.
`O=C(Nc1ccc(F)cc1)N1CCN(C/C=C/c2ccccc2)CC1`: the inhibition was -13%.
The figure for `COCCNC(=O)CN(C)S(=O)(=O)c1ccc(Br)cc1` is -4.89%.
Under `Cc1cc(C(=O)c2ccc(Cl)cc2)c(NC(=O)CCl)s1` stands 73.2%; under `CCc1cc(C(=O)c2ccc(C)cc2)c(NC(=O)CCl)s1`, 76.6%; under `COc1ccc(-c2nnc(SCC(=O)N3CCCCC3)o2)cc1OC`, 5%.
In the case of `COc1ccc(-c2nnc(SCC(=O)N3CCCC3)o2)cc1OC`, the inhibition is -0.93%.
The figure for `COc1cc(-c2nnc(SCC(=O)c3ccc(C)cc3)o2)cc(OC)c1OC` is 2.03%; for `O=C(CSc1nnc(-c2cccs2)o1)N1CCCCC1` it is 1.5%; for `COc1ccc(-c2nnc(SCC(=O)N3CCOCC3)o2)cc1OC` it is -5.9%.
For the molecule `O=C(CSc1nnc(-c2cccs2)o1)OCc1ccccc1`, the inhibition is -0.9%.
The figure for `COc1ccc(OC)c(C(=O)CSc2nnc(-c3ccc(OC)c(OC)c3)o2)c1` is -6.09%.
In the case of `O=C(CSc1nnc(-c2cccnc2)o1)OC1CCCCC1`, the inhibition was -4.83%.
Turning to `C=CCn1nnnc1-c1cc(Cl)cc(Cl)c1`, the inhibition was 2.4%.
Take `CCCn1nc(C(=O)OCC(=O)c2c(N)n(C)c(=O)n(C)c2=O)c2ccccc2c1=O`: the inhibition was 5.18%.
Take `N#Cc1c(/N=C/c2cccnc2)sc2c1CCCC2`: the inhibition is 2.15%.
The figure for `O=C(CN1C(=O)c2ccccc2C1=O)Nc1cccc2cccnc12` is 7.46%; for `CC1=CC(C)(C)N(C(=O)CSc2nncn2C)c2ccccc21` it is 4.36%; for `C=CCN(CC=C)S(=O)(=O)c1ccc(NC(=S)NC(=O)/C=C/c2cccc3ccccc23)cc1` it is 2.67%.
With `CC(C)(C)OC(=O)NNC(=S)NCc1ccc(Cl)cc1`, the inhibition is -13%.
Under `CCc1ccc2[nH]c(=O)c(CN(Cc3ccccc3OC)C(=O)Nc3ccccc3OC)cc2c1` stands 7.78%.
For the molecule `CC1CCN(C(=O)CSc2nnc(-c3cccnc3)n2C2CCCCC2)CC1`, the inhibition was -2.09%.
Under `COc1cc(-c2cc(C(=O)Nc3ccc(S(=O)(=O)Nc4ncccn4)cc3)c3ccccc3n2)cc(OC)c1OC` stands 40.2%; under `Cc1cc(C)cc(OCc2nnc(SCC(=O)N3CCN(c4ccccc4)CC3)o2)c1`, -4.78%; under `Cc1cccc(C(=O)c2c(N)sc3c2CCC(C)C3)c1` (stereo not given), 5.18%.
Under `CCOc1ccc(S(=O)(=O)NCCN2CCOCC2)c2ccccc12` stands -4.29%; under `CCOC(=O)C1(CC2CCCCO2)CCN(C(=O)Nc2ccccc2SC)CC1` (stereo not given), 6.6%; under `CCC(=O)N1CCN(c2c(Cl)cccc2[N+](=O)[O-])CC1`, 4.63%.
The figure for `CCCCN(CC)CCCNC(=S)Nc1ccc2nc3n(c(=O)c2c1)CCCCC3` is -5.11%; for `O=C(COC(=O)c1n[nH]c2ccccc12)Nc1ccccc1` it is -10.9%.
For `O=C(NCCN1CCOCC1)c1ccccc1[N+](=O)[O-]`, the inhibition is 1.9%.
With `O=C(NCCCN1CCOCC1)c1ccc(Cl)cc1[N+](=O)[O-]`, the inhibition was -0.73%.
The figure for `O=C(NCCN1CCOCC1)c1ccc(Cl)cc1[N+](=O)[O-]` is -10.2%.
The figure for `O=C(NCCCN1CCOCC1)c1cc(Cl)ccc1[N+](=O)[O-]` is -3.28%; for `COc1ccc(CNC(=O)COC(=O)c2n[nH]c3ccccc23)cc1` it is 10.8%.
As for `Cc1ccc(SC[C@H](CC(C)C)N2CCN(CCc3ccccc3)CCC2=O)cc1`, the inhibition was 16.3%.
Under `CCOc1ccccc1-c1n[nH]c(=S)o1` stands 6.98%; under `COCCOC(=O)C1=C(C)NC(=O)NC1c1c(Cl)nc2c(C)cccn2c1=O` (stereo not given), -7.69%; under `Cc1noc(C)c1S(=O)(=O)N1CCCC(C(=O)c2cccc(OC(C)C)c2)C1` (stereo not given), 0%.
The figure for `Cc1nc2cc(C(=O)OCC(=O)NC3CCS(=O)(=O)C3)ccc2n1-c1ccccc1` (stereo not given) is -9.28%; for `Cc1nc2cc(C(=O)OCC(=O)NC(C)C(C)C)ccc2n1-c1ccccc1` (stereo not given) it is -6.92%.
The figure for `CCCOc1ccc(/C(O)=C2/C(=O)C(=O)N(CCCOC)C2c2ccncc2)cc1` (stereo not given) is -0.21%; for `COCCCNS(=O)(=O)c1ccc2c(c1)OCCO2` it is -7.88%; for `CC(C)c1nc2sc3ccccc3c(=O)c2c(=O)n1Cc1ccccc1` it is -7.18%.
Consider `COc1ccc(C#Cc2c(-c3ccsc3)oc3ccc(-c4cc(OC)c(OC)c(OC)c4)cc23)cc1`, for which the inhibition is 0.45%.
On to `COc1ccc(-c2ccc3oc(-c4ccc(OC)cc4)c(C#CC4(O)CCCCC4)c3c2)cc1`, for which the inhibition was 18.4%.
Turning to `COc1ccc(-c2oc3ccc(N4CCOCC4)cc3c2C#CC2(O)CCCCC2)cc1`, the inhibition is 89.2%.
`Nc1ccc(C#Cc2c(-c3ccsc3)oc3ccc(N4CCOCC4)cc23)cc1`: the inhibition was 61.1%.
Regarding `CCOc1ccc(C(c2c(NC(=O)c3ccccc3)sc(C)c2C)N2CCN(C)CC2)cc1` (stereo not given), the inhibition was 17.1%.
The figure for `c1ccc(C(c2ccccc2)N2CCN(C(c3ccccn3)c3nnnn3C3CCCC3)CC2)cc1` (stereo not given) is 6.45%.
Under `COc1cc(OC)c2c(=O)cc(-c3cccnc3)oc2c1` stands -11.6%; under `CSc1sc(-c2n[nH]c(=S)n2C)c2c1C=CCC2`, 5.83%.
As for `COC(=O)c1c(NC(=O)c2ccccc2)sc(C(N)=O)c1C`, the inhibition is -3.85%.
As for `COC(=O)c1c(NC(=O)c2ccccc2)sc(Cc2ccccc2)c1C`, the inhibition is -9.2%.
On to `CC(O)CCC(=O)NNC1CC(=O)N(c2ccccc2)C1=O` (stereo not given), for which the inhibition is -8.86%.
Under `C=CCN(c1ccccc1)S(=O)(=O)c1cccc(C(=O)O)c1` stands -12.8%.
For `Cc1ccc(-n2nnnc2Sc2nc([N+](=O)[O-])nn2C)cc1`, the inhibition was 0.83%.
The figure for `Cc1ccc(C)c(-n2nnnc2Sc2nc([N+](=O)[O-])nn2C)c1` is -10.2%.
Regarding `Cc1ccc(C2(c3noc(CN4CCC(c5ccncc5)CC4)n3)CCCC2)cc1`, the inhibition was 13.7%.
The figure for `O=C(O)c1ccc(N/N=C/C2=C(N3CCOCC3)C(=C\c3ccccc3)/CC2)cc1` is -3.9%.
For the molecule `O=CC1=C(N2CCOCC2)/C(=C\c2ccccc2)CC1`, the inhibition was 0.77%.
Under `CC(=O)Nc1ccc(NC(=O)/C=C/c2cccc(C(F)(F)F)c2)cc1` stands 0.39%; under `CCc1ccc2c(c1)C(c1ccncc1)=NNC(c1ccccc1)=N2`, 8.68%; under `CCCC(=O)Nc1nnc(SCC(=O)Nc2ccc3c(c2)OCO3)s1`, 5.81%.
Take `CN1CCN(C(=O)c2ccc(CSc3nc4ccncc4n3Cc3ccc(F)cc3)cc2)CC1`: the inhibition is -0.01%.
Under `COc1ccc2nc(C)cc(C(=O)O)c2c1` stands 0.85%; under `O=C(COc1ccccc1)N1CCN(C/C=C/c2ccccc2)CC1`, -6.49%; under `O=C(CN1CCN(C/C=C/c2ccccc2)CC1)Nc1ccccc1C(=O)NC1CC1`, -0.65%.
As for `O=C(COc1ccc(Cl)cc1)N1CCN(C/C=C/c2ccccc2)CC1`, the inhibition is 0.36%.
The figure for `O=C(CN1CCN(C/C=C/c2ccccc2)CC1)Nc1ccc(F)cc1F` is -0.62%; for `COc1ccc(C)cc1NC(=O)CN1CCN(C/C=C/c2ccccc2)CC1` it is -3.7%; for `COc1ccccc1NC(=O)C(C)N1CCN(C/C=C/c2ccccc2)CC1` (stereo not given) it is 11.9%.
Under `Cc1n[nH]c(=O)nc1NCc1ccc(Cl)cc1` stands 0.09%; under `CC(C)(C)NC(=O)COC(=O)CCC(=O)c1ccc(F)cc1`, -0.61%.
With `Cc1ccc(/C=N/NC(=O)CNC(=O)c2ccc(S(=O)(=O)N(C)C)cc2)cc1`, the inhibition was -4.56%.
The figure for `Cc1ccnc(NS(=O)(=O)c2ccc(NC(=O)/C=C/c3cccs3)cc2)n1` is 11.1%; for `CCOC(=O)C1C(c2ccccc2)NC(=S)NC1(C)O` (stereo not given) it is 1.27%; for `COc1ccc(Nc2ncc(C(=O)O)c3ccccc23)cc1` it is 5.05%.
Under `Cc1cc2ccc(C)c(C)c2nc1SCC(=O)c1cccs1` stands -3.91%; under `Nc1nc(NCC2CCCO2)nc(NCC2CCCO2)c1[N+](=O)[O-]` (stereo not given), -0.89%.
The figure for `O=C(CCCCCN1C(=O)C2C3C=CC(C3)C2C1=O)Nc1nccs1` (stereo not given) is -6.21%; for `CCc1cccc(C)c1NC(=S)N1CCCCC1c1cccnc1` (stereo not given) it is 1.2%; for `COC(=O)C(C#N)c1nc2ccccc2nc1N1CCN(Cc2ccc3c(c2)OCO3)CC1` (stereo not given) it is -4.28%.
Turning to `CC(C)COC(=O)C(C#N)c1nc2ccccc2nc1N1CCN(Cc2ccc3c(c2)OCO3)CC1` (stereo not given), the inhibition was 2.75%.
